# According to the supplement of paper PMC8728848:
# The sample as a whole holds a higher share of the strongest signals than the screen did.
# B1: Awp3 (Candida glabrata), B4UN32 (protein)
# chain: MISFVTLLAILGLLSISWADQTVRSVAGDQRVTDPVIVGDNSILDYYGGSNYDFSNNFEIGRGTLYIGKESYFSSFQSAPTDVPNSFHLLIKNTNNLQNNGQFIIENIKRHANQCSNSSIQVFPINFQNDGEFEIISGGVEGRCCLPTSVIAPQNFLNNGKFYYKVLTDTGSIYSGSCMQNVDIGASTTTTVNNNLWEFTGSINAQINGAVSGAAQINLDGSNMFVNANTFSGQVVNLINGGSFLQTSDPLSNIVVINGLGTSDTGVTSIAVKGKGKSFTYNPSSGIVKLTTVEGKTYAYQIGCGYNTKKFITNNDSGASYESADNFFVLTYSEPYSPQTCQLENSSIFSSNFISTSTSSSSSSSSASSLPSSMSSSLPSSLSSSLSSSLSSSMSSSMSSLFIIPPPYTTTRSSGSSIIDTEIVSFYSTTDSPGHTITGTTTTTLYGPHTHSSVSTPSSSSESSTTSNSSIESSSLPHTSVSSTPESSITPSSNTISSSPTSDFSSVQSSSIMESSSVVASSSVINSSSIVDSSSSSASSLPSSMSSSLSSSMSSSLPSSMSSSLSSSLSSSLSSSMSSSMSSLFIIPPPYTTTRSSGSSIIDTEIVSFYSTTDSPGHTITGTTTTTLYGPHTHSSVSTPSSSSESSTTSNSSIESSSLPHTSVSSTPESSITPSSNTISSSPTSDFSSVQSSSIMESSSVVASSSVINSSSIVDSSSSSASSLPSSMPSSLPSSMSSSLSSSMSSSLSSSLSSSLSSSMSSSMSSLFIIPPPYTTTRSSGSSIIDTEIVSFYSTTDSPGHTITGTTTTTLYGPHTHSSVSTPSSSSESSTTSNSSIESSSLPHTSVSSTPESSITPSSNTISSSPTSDFSSVQSSSIMESSSVVASSSATQSSSVINSSSIVDSSSSSASSLPSSMPSSLPSSLSSSLSSSLSSSMSSSMSSLFIIPPPYTTTRSSGSSIIDTEIVSFYSTTDSPGHTITGTTTTTLYESSIYSSSSSTIQESELSNTSRTTMTSNSSVSISSTSSRSSFSNTKSSTIVISQSASLPDSKTDIILSTSSNIGYSSRSLLSDLGTSISDSDIHHSVLHSTESYSSNESGTNPFTSIASLSNFIPESSSHTSTALGSENSVISSDILTTMSHPVATNSGDKPTTPKRSEQVSTTMTSSGPTPDTSSFDTDGMSAYSRPEFTTNSLEVNKSSTSQLGNNKQTFSNLQLESTRPHSENEVDNNTRLLQSIQQSSTYGTNNVNPLSPTGSISIPLTEDGQGDNNNWNSPATNDLCTQISFNLTATTITVTDRITITDSIHDISSEVITSYIYQTIVDQKTVTQTVDGKSLANKMSSIPKPSSRSLIQPQPPVAIELQEGAASTSRVSLVSLFISIILVLL
# Key:
# Experiment in all cases: glycan array binding signal (z-score within array); higher = stronger binding
# Settings in all cases: glycan notation: IUPAC condensed, linker removed
# [1] = target: Fuc(a1-2)Gal(b1-3)GalNAc(b1-3)Gal(a1-4)Gal(b1-4)Glc
# Outline: (§1)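 The Consortium for Functional Glycomics database supplied 3228 glycan arrays, of which those lacking an available protein sequence were dropped. The binding signal, a within-array Z-score, was averaged across arrays of the same protein sequence and across linkers. Negative scores can be read as non-binding.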
# [2] = target: Fuc(a1-2)Gal(b1-3)GlcNAc(b1-2)Man(a1-3)[Fuc(a1-2)Gal(b1-3)GlcNAc(b1-2)Man(a1-6)]Man(b1-4)GlcNAc(b1-4)[Fuc(a1-6)]GlcNAc
# Outline: as §1
# [3] = target: Fuc(a1-2)Gal(b1-4)GlcNAc(b1-2)[Fuc(a1-2)Gal(b1-4)GlcNAc(b1-4)]Man(a1-3)[Fuc(a1-2)Gal(b1-4)GlcNAc(b1-2)Man(a1-6)]Man(b1-4)GlcNAc(b1-4)GlcNAc
# Outline: as §1
# [4] = target: Fuc(a1-2)Gal(b1-4)[Fuc(a1-3)]GlcNAc(b1-2)Man(a1-3)[Fuc(a1-2)Gal(b1-4)[Fuc(a1-3)]GlcNAc(b1-2)Man(a1-6)]Man(b1-4)GlcNAc(b1-4)[Fuc(a1-6)]GlcNAc
# Outline: as §1
# [5] = target: Fuc(a1-2)Gal(b1-4)[Fuc(a1-3)]GlcNAc(b1-3)Gal(b1-4)[Fuc(a1-3)]GlcNAc(b1-3)Gal(b1-4)[Fuc(a1-3)]GlcNAc
# Outline: as §1
# [6] = target: Fuc(a1-2)Gal(b1-4)[Fuc(a1-3)]GlcNAc(b1-3)[Neu5Ac(a2-6)Gal(b1-4)GlcNAc(b1-6)]Gal(b1-4)Glc
# Outline: as §1
# [7] = target: Fuc(a1-2)[Gal(a1-3)]Gal(b1-4)GlcNAc(b1-2)Man(a1-3)[Fuc(a1-2)[Gal(a1-3)]Gal(b1-4)GlcNAc(b1-2)Man(a1-6)]Man(b1-4)GlcNAc(b1-4)GlcNAc
# Outline: as §1
# [8] = target: Fuc(a1-2)[GalNAc(a1-3)]Gal(b1-3)GalNAc(b1-3)Gal(a1-4)Gal(b1-4)Glc
# Outline: as §1
# [9] = target: Fuc(a1-2)[GalNAc(a1-4)]Gal(b1-4)GlcNAc
# Outline: as §1
# [10] = target: Fuc(a1-3)[Gal(b1-4)]GlcNAc(b1-6)GalNAc
# Outline: as §1
# [11] = target: Gal(a1-4)GlcNAc
# Outline: as §1
# [12] = target: Gal(b1-3)GlcNAc(a1-6)Gal(b1-4)GlcNAc
# Outline: as §1
# [13] = target: Gal(b1-3)GlcNAc(b1-2)Man(a1-3)[Gal(b1-3)GlcNAc(b1-2)Man(a1-6)]Man(b1-4)GlcNAc(b1-4)GlcNAc
# Outline: as §1
# [14] = target: Gal(b1-3)GlcNAc(b1-3)Gal(b1-4)GlcNAc(b1-6)[Gal(b1-3)GlcNAc(b1-3)]Gal(b1-4)Glc
# Outline: as §1
# [15] = target: Gal(b1-3)GlcNAc(b1-3)Gal(b1-4)[Fuc(a1-3)]GlcNAc(b1-6)[Gal(b1-3)GlcNAc(b1-3)]Gal(b1-4)Glc
# Outline: as §1
# [16] = target: Gal(b1-4)GlcNAc(b1-2)Man(a1-3)[Gal(b1-4)GlcNAc(b1-2)Man(a1-6)][GlcNAc(b1-4)]Man(b1-4)GlcNAc(b1-4)[Fuc(a1-6)]GlcNAc
# Outline: as §1
# [17] = target: Gal(b1-4)GlcNAc(b1-2)Man(a1-3)[Man(a1-6)]Man(b1-4)GlcNAc(b1-4)GlcNAc
# Outline: as §1
# [18] = target: Gal(b1-4)GlcNAc(b1-2)Man(a1-6)[GlcNAc(b1-2)Man(a1-3)]Man(b1-4)GlcNAc(b1-4)GlcNAc
# Outline: as §1
# [19] = target: Gal(b1-4)GlcNAc(b1-2)[Gal(b1-4)GlcNAc(b1-4)]Man(a1-3)[Gal(b1-4)GlcNAc(b1-2)[Gal(b1-4)GlcNAc(b1-6)]Man(a1-6)]Man(b1-4)GlcNAc(b1-4)GlcNAc
# Outline: as §1
# [20] = target: Gal(b1-4)GlcNAc(b1-3)Gal(b1-4)GlcNAc(b1-2)[Gal(b1-4)GlcNAc(b1-3)Gal(b1-4)GlcNAc(b1-6)]Man(a1-6)[Gal(b1-4)GlcNAc(b1-3)Gal(b1-4)GlcNAc(b1-2)Man(a1-3)]Man(b1-4)GlcNAc(b1-4)[Fuc(a1-6)]GlcNAc
# Outline: as §1
# [21] = target: Gal(b1-4)GlcNAc(b1-3)Gal(b1-4)GlcNAc(b1-3)Gal(b1-4)GlcNAc(b1-2)[Gal(b1-4)GlcNAc(b1-3)Gal(b1-4)GlcNAc(b1-3)Gal(b1-4)GlcNAc(b1-6)]Man(a1-6)[Gal(b1-4)GlcNAc(b1-3)Gal(b1-4)GlcNAc(b1-3)Gal(b1-4)GlcNAc(b1-2)Man(a1-3)]Man(b1-4)GlcNAc(b1-4)[Fuc(a1-6)]GlcNAc
# Outline: as §1
# [22] = target: Gal(b1-4)GlcNAc(b1-3)Gal(b1-4)GlcNAc(b1-3)Gal(b1-4)GlcNAc(b1-3)Gal(b1-4)GlcNAc(b1-3)Gal(b1-4)GlcNAc(b1-2)Man(a1-3)[Gal(b1-4)GlcNAc(b1-3)Gal(b1-4)GlcNAc(b1-3)Gal(b1-4)GlcNAc(b1-3)Gal(b1-4)GlcNAc(b1-3)Gal(b1-4)GlcNAc(b1-2)Man(a1-6)]Man(b1-4)GlcNAc(b1-4)[Fuc(a1-6)]GlcNAc
# Outline: as §1
# [23] = target: Gal(b1-4)GlcNAc(b1-3)Gal(b1-4)GlcNAc(b1-3)Gal(b1-4)GlcNAc(b1-3)Gal(b1-4)GlcNAc(b1-3)Gal(b1-4)GlcNAc(b1-2)[Gal(b1-4)GlcNAc(b1-3)Gal(b1-4)GlcNAc(b1-3)Gal(b1-4)GlcNAc(b1-3)Gal(b1-4)GlcNAc(b1-3)Gal(b1-4)GlcNAc(b1-6)]Man(a1-6)[Gal(b1-4)GlcNAc(b1-3)Gal(b1-4)GlcNAc(b1-3)Gal(b1-4)GlcNAc(b1-3)Gal(b1-4)GlcNAc(b1-3)Gal(b1-4)GlcNAc(b1-2)Man(a1-3)]Man(b1-4)GlcNAc(b1-4)[Fuc(a1-6)]GlcNAc
# Outline: as §1
# [24] = target: Gal(b1-4)GlcNAc(b1-3)Gal(b1-4)GlcNAc(b1-3)GalNAc
# Outline: as §1
# [25] = target: Gal(b1-4)GlcNAc(b1-3)Gal(b1-4)GlcNAc(b1-6)[Gal(b1-3)]GalNAc
# Outline: as §1
# [26] = target: Gal(b1-4)GlcNAc(b1-3)Gal(b1-4)[Fuc(a1-3)]GlcNAc(b1-3)Gal(b1-4)[Fuc(a1-3)]GlcNAc
# Outline: as §1
# [27] = target: Gal(b1-4)GlcNAc(b1-3)GalNAc
# Outline: as §1
binder,measurement,setting,value
B1,glycan array binding signal (z-score),[1],2.34
same,glycan array binding signal (z-score),[2],1.49
same,glycan array binding signal (z-score),[3],3.23
same,glycan array binding signal (z-score),[4],-0.693
same,glycan array binding signal (z-score),[5],1.19
same,glycan array binding signal (z-score),[6],-1.1
same,glycan array binding signal (z-score),[7],2.45
same,glycan array binding signal (z-score),[8],2.28
same,glycan array binding signal (z-score),[9],-0.218
same,glycan array binding signal (z-score),[10],0.39
same,glycan array binding signal (z-score),[11],2.25
same,glycan array binding signal (z-score),[12],0.259
same,glycan array binding signal (z-score),[13],2.55
same,glycan array binding signal (z-score),[14],1.3
same,glycan array binding signal (z-score),[15],2.48
same,glycan array binding signal (z-score),[16],1.4
same,glycan array binding signal (z-score),[17],-0.338
same,glycan array binding signal (z-score),[18],0.07
same,glycan array binding signal (z-score),[19],-0.258
same,glycan array binding signal (z-score),[20],-1.19
same,glycan array binding signal (z-score),[21],1.96
same,glycan array binding signal (z-score),[22],0.113
same,glycan array binding signal (z-score),[23],-0.313
same,glycan array binding signal (z-score),[24],1.03
same,glycan array binding signal (z-score),[25],-0.292
same,glycan array binding signal (z-score),[26],0.452
same,glycan array binding signal (z-score),[27],-0.074
